# Bioassay records deposited in PubChem by National Center for Advancing Translational Sciences (NCATS).
# GLP-1R inv ag = GLP-1 receptor (human) inverse agonism; 1.6% of 410,000 active; Potency, µM (series often up to 38.3 µM), inactives show at the highest dose activity change, negative = inhibition, usual class: inhibitors; HEK293 GLP-1R CRE-luciferase, luminescence, 24 h; GLP-1R form is constitutively active; also: potency is read from the fitted curve at half-maximal effect; % is scaled to controls: 0 for no effect and ±100 for the full control effect; nearly all actives have a fitted effect of over 55% in size
#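 Seeding at 200 cells/uL, 12 h culture, 24 hr compound treatment, then luciferase reagent and a luminescence read; cells are HEK293 stably expressing a constitutively active GLP-1R plus cAMP-responsive luciferase.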
# HEK293 tox = cytotoxicity in counter-screen for GLP-1R inverse agonists | 0.13% of 410,000 active | Potency, µM (doses to about 38.3 µM), for the others: at the highest dose activity change, negative = inhibition, actives largely listed as inhibitors | HEK293 cAMP-luciferase reporter cells, luminescence, 24 h;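 also: loss of luciferase light is scored as toxicity; potency is read from the fitted curve at half-maximal effect; % is scaled to controls: 0 for no effect and ±100 for the full control effect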
#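 1536-well qHTS counterscreen of the MLSMR; 200 cells/uL, 12 h pre-incubation, 23 nL cpd, 24 h at 37 deg C 5% CO2, luciferase detection reagent, 12 min RT, luminescence. Inhibition = undesired.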
# GLP1R ag = agonists of human GLP-1 receptor; 0.007% of 380,000 active; HEK293 GLP-1R CRE-luciferase, luminescence, 4-6 h; cells express a hypersensitive GLP-1R form; P43220; Potency, µM (doses to about 45.6 µM), for the others: at the top dose activation, most hits filed as activators; also: potency is read from the fitted curve at half-maximal effect; % of control where 0% means no effect
# LDHA inh = blocks human lactate dehydrogenase A; P00338; purified LDHA, NADH/diaphorase-resazurin fluorescence; stronger effect = lower value; activity change, % (values are at about 110 or 230 µM); 0.15% of 480,000 active; in the data active = activity change below about -30%; inconclusive = mostly about -25% to -30%;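 also: plate controls were DMSO wells for no effect and wells without enzyme for full effect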
#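 Resorufin fluorescence (ex540/em590), read at 0 and 20 min after diaphorase/resazurin addition, reports the NADH left after a 5 min room-temperature reaction of 2 nM human LDH5 with 0.06 mM NADH and 0.2 mM pyruvate.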
# PTHR1 agonist = agonists of human PTHR1 parathyroid hormone receptor. Q03431. HEK293 GP2 PTHR1 cells, GloSensor cAMP luminescence, 1 h. Potency, µM (titrated, usually from 115 µM), without a hit: at the top dose activation, actives largely listed as activators. 0.075% of 410,000 active. AID 743266; also: potency is read from the fitted curve at half-maximal effect; nearly all actives have a fitted effect of over 55% in size
#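 HEK-293-derived GP2 cells expressing PTHR1 and a GloSensor cAMP reporter, 3,000/well, plated overnight, given luciferin plus IBMX (each 0.5 mM as added) for 1 h at 37 °C, then compound for 1 h at 37 °C. Luminescence was read after 15 min at room temperature.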
# mIDH1 inhibitor = inhibitors of human mutant IDH1 R132H. Potency, µM (top dose mostly 76.6 µM), for inactives: at the highest dose activity change, negative = inhibition, actives largely listed as inhibitors. O75874. 0.093% of 390,000 active. AID 602179. IDH1-R132H enzyme, NADPH consumption, diaphorase/resazurin fluorescence; also: potency is read from the fitted curve at half-maximal effect; % is scaled to controls: 0 for no effect and ±100 for the full control effect; nearly all actives have a fitted effect of over 65% in size
# Target sequence (O75874 whole entry R132H, stated change not applied): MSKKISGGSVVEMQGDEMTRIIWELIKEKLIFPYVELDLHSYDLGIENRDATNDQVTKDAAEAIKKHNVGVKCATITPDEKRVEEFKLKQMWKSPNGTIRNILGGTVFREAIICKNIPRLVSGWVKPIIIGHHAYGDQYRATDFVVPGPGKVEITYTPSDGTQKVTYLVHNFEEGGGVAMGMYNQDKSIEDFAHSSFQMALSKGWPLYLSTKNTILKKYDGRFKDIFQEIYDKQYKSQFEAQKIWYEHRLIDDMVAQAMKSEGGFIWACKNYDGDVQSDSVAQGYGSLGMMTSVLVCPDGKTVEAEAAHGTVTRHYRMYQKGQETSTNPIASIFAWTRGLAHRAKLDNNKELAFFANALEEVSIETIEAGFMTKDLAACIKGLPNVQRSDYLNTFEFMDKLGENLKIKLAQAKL
#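 IDH1-R132H (0.5 ug/mL dispensed) in pH 7.5 Tris buffer was preincubated 30 min with compound, then given a substrate mix of 0.016 mM NADPH and 2 mM alpha-KG for 80 min at room temperature; remaining NADPH was read by diaphorase/resazurin fluorescence.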
# Starred values were filed as active, the others as inactive; i = inactive; u = inconclusive; x = no result given; ! = not active in a repeat; [ ] = remark or other dose. This is a sample that favours compounds with a hit; in the whole collection about 1.7% have one here. Unless noted, calls follow the shape of the dose curve; as a rule, active = well fitted curve in the direction sought with a large enough effect; inconclusive = small, poorly fitted or top-dose-only effect, or another doubt; inactive = no such curve, though single readings can be large; an effect the other way counts as inactive or inconclusive.
SMILES,GLP-1R inv ag,HEK293 tox,GLP1R ag,LDHA inh,PTHR1 agonist,mIDH1 inhibitor
Cc1[nH][nH]c(=O)c1C(c1c(C)[nH][nH]c1=O)c1cn(Cc2ccc(Cl)c(Cl)c2)c2ccccc12,u,3%[1.53 µM],15%,21,-10%,-10%
COCc1cccc(C(=O)NCc2ccc(C#N)cc2)c1,x,x,x,5,x,x
COc1cc(/C=C2\SC(=Nc3ccc(Cl)c(C(=O)O)c3)NC2=O)c(Br)c(Br)c1O,-16%,73%,1%,-33*,-5%,17%
CCOC(=O)c1c(Nc2cc(C)cc(C)c2)nnc(-c2ccccc2)c1-c1ccccc1,7.9µM*,-5%,12%,7,-11%,6%
Cc1ccc(C)c(C(=O)COC(=O)c2n[nH]c3ccccc23)c1,10µM*,-2%,13%,-1,-39%,11%
O=C(N/N=C/c1ccccc1)C(=O)N/N=C/c1ccccc1,8%,-11%,4%,0,-5%,4%
Cc1ccc(C(=O)N/N=C/C(C)C)cc1C,x,x,x,-3,x,x
CC(=O)N/N=C\c1cccc(OC/C=C/c2ccccc2)c1,3.5µM*,-5%,-4%,-2,i,-5%
COc1cccc(NC(=S)N2CCN(C(c3ccccc3)c3ccccc3)CC2)c1,10µM*,2%,-21%,1,i,-3%
C/C(=N\NC(=O)C(c1ccccc1)c1ccccc1)c1ccccn1,2.8µM*,u,-10%,-6,i,-1%
CC(C)(C)c1cc(C(=O)NN)n(Cc2ccc(F)cc2)n1,u,4%,3%,-2,-9%,5%
CCN1C(=O)[C@H]2[C@@H](c3ccc(-c4cccc(Cl)c4)cc3)N3CCCC[C@@]3(C(=O)OC)[C@H]2C1=O,10µM*,-24%,-1%,-2,-8%,8%
C=CC[C@@H](CC(=O)N(CCO)Cc1ccccc1)C(=O)N[C@H](C)COC(=O)[C@@H](CC=C)Cc1ccc(F)cc1,-16%,-25%,-5%,0,-95%,6%
O=C(O)C(C(=O)/C=C/c1ccc(Cl)cc1)=C1SCCS1,x,x,x,-2,x,x
COc1ccc(OCC(=O)N2c3ccc(C)cc3C3CN(C)CCC32)cc1 (stereo unspecified),-22%,11%,7%,-1,i,7%
COc1ccc(N2CCN(C(CNC(=O)C(=O)NCCC3=CCCCC3)c3ccco3)CC2)cc1 (stereo unspecified),10µM*,u,-1%,-6,-9%,5%
O=C(O)c1ccccc1-c1c2ccc(=O)cc-2oc2cc(O)ccc12,x,x,13%,x,x,x
CC1=C(C(=O)Nc2ccccc2C(=O)NC2CCCCC2C)SCCO1 (stereo unspecified),10µM*,0%,1%,-1,-37%,7%
Clc1cccc(-n2ncc3c(NC4CCCC4)ncnc32)c1,x,x,x,4,x,x
CC(C)c1ccc(NC(=O)C(c2ccc3c(c2)OCO3)N2CCC3(CC2)OCCO3)cc1 (stereo unspecified),u,-6%,0%,0,-19%,8%
CC(C)Cn1c(N)c(C(=O)COC(=O)c2ccc(Cl)cc2)c(=O)n(C)c1=O,u,-5%,-2%,-1,-30%,0%
COc1ccccc1C(=O)NNC(=O)c1cccc(F)c1,8.9µM*,1%,-2%,-6,-38%,-4%
CC(Oc1ccccc1F)C(=O)Nc1cccc(-c2nc3ccccc3o2)c1 (stereo unspecified),x,x,x,0,x,x
Brc1ccc(CSc2ccc(-c3ccccn3)nn2)cc1,x,x,x,-31*,x,x
O=S1(=O)C=C(Sc2nnc(-c3cccnc3)o2)c2ccccc21,x,x,x,1,x,x
SMILES,GLP-1R inv ag,HEK293 tox,GLP1R ag,LDHA inh,PTHR1 agonist,mIDH1 inhibitor
CNC(=S)NN=C(C)CCCC(C)=NNC(=S)NC,u,1.8µM*,-4%,0,-4%,1%
CC(C)=C1C(=O)NN(c2cccc(Cl)c2)C1=O,10µM*,-7%,0%,-1,i,7%
CCCOc1ccc(/C=N/Nc2cccc([N+](=O)[O-])c2)c(O)c1,4.5µM*,u,3%,-2,-22%,3%
COc1ccccc1C(=O)Nc1ccnn1C1CCN(Cc2cn(C)c3ccccc23)CC1,11µM*,-28%,3%,-1,i,-2%
CCN(CC)CCCNC(=O)c1ccc(S(=O)(=O)Nc2ccc(C)c(C)c2)cc1,7.9µM*,14%,8%,-1,i,4%
COc1ccc(/C=C/C(=O)Nc2ccc3nc4c(c(Nc5ccc(OC)c(OC)c5)c3c2)CCCC4)cc1,8.9µM*,4.5µM*,x,8,-12%,4%
Cn1c(=O)n(Cc2ccccc2)c(=O)c2c1nc1n2CCCN1Cc1ccccc1,19%,-12%,-2%,-4,-17%,2%
O=c1cc(-c2ccccc2Cl)oc2c(NS(=O)(=O)c3cc(Cl)cc(Cl)c3O)ccc(O)c12,4µM*,u,3%,-19,-48%,-21%
O=C1CSC(c2cccc(C(F)(F)F)c2)N1c1ccc(I)cc1 (stereo unspecified),x,x,x,2,x,x
COc1cc(-c2nc3cnccn3c2Nc2ccc(C(C)C)cc2)ccc1O,2%,-13%,1%,-4,-3%,-10%
O=C(NC1CCN(Cc2ccccc2)C1)c1nn(-c2ccccc2)c(=O)c2ccccc12 (stereo unspecified),x,x,x,12,x,x
CCOC(=O)c1cc(-c2ccccc2)n(CCC(=O)Nc2ccc(C(F)(F)F)cc2)c1C,7.1µM*,u,x,3,-91%,5%
CC(C)=CC(=O)OC(C)C(=O)Nc1ccc(N2CCOCC2)cc1 (stereo unspecified),x,x,x,-1,x,x
O=c1[nH]c(=S)[nH]c2c1C(c1ccc(Br)cc1)c1c([nH]c(=S)[nH]c1=O)O2,-5%,21%,-4%,-77*,i,0%
CCC(=O)N(CCC(c1ccccc1)c1ccc2c(c1)OCO2)Cc1ccc(OC(C)C)cc1 (stereo unspecified),13µM*,-12%,-4%,5,i,-3%
c1ccc(CN=C2NN=C(c3cc4ccccc4o3)CS2)cc1,22%,-2%,-1%,-3,-23%,4%
COC(=O)c1ccc(COc2ccccc2)o1,x,x,x,2,x,x
